Drawing on PubChem BioAssay (NCI), this text covers growth for 14 molecules.

About 83,000 compounds went through this panel and 20% of them were active in at least one assay; those are over-represented in the sample as a whole.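 Interpretation: 100, growth as untreated; towards 0, rising growth inhibition; 0, no net growth; 0 to -100, cell death. Compounds scoring below 10 were considered active.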 A number with no mark means an inactive call. The source made the active and inactive calls.

Assay in all cases: NCI-60 one-dose screen, 48 h (100 = growth as untreated, 0 = no growth, -100 = all killed)
What all share (conditions): 10 µM unless noted

The test system of test [1] is HCT-15 colon.
Test [2] deals with HT29 colon.
The test system of test [3] is SNB-75 CNS.
Test [4] relates to SNB-19 CNS.
The test system of test [5] is U251 CNS.
The test system of test [6] is PC-3 prostate.
For test [7], the system named is SK-MEL-5 melanoma.
Test [8] concerns UACC-62 melanoma.
The test system of test [9] is LOX IMVI melanoma.
Test [10] relates to SK-MEL-28 melanoma.

Regarding `COc1cc(C2CC(c3ccc(N(C)C)cc3)=NN2C(C)=O)cc(OC)c1OC` (stereo not given), the growth in [1] is 24.6%; in [2] it was 9.83% (active); in test [3], -23.6% (active); in test [4] it was 39.3%; in test [5], 29.3%; in [6] it was 29.4%. Moreover, the growth in test [7] is 9% (active); in [8], 26.9%; in test [9], 37.6%; in test [10] it was 52.2%.

As to `COc1ccc(/C=C(/C#N)n2nnc3cccc(F)c32)cc1`, the growth in test [1] was 13.2%; in test [2], 1.29% (active); in [3], -43.5% (active); in test [4] it was 24.6%; in test [5], 14.3%; in [6] it was 27.1%. For the same molecule, the growth in test [7] was -7.21% (active); in [8], 17.9%; in test [9], 5.5% (active); in [10], 48.1%.

For `COc1ccc(CNC(=O)C(=O)[C@H](Cc2ccccc2)NC(=O)c2[nH]c3ccccc3c(=O)c2C)cc1`, the growth in [1] is 103%; in test [2] it was 108%; in test [3], 87.4%; in [4] it was 100%; in test [5], 100%; in [6], 95.1%. Moreover, the growth is 100% in test [7], 95.6% in [8], 102% in test [9] and 103% in [10].

As to `O=S(=O)(NCCCNc1cc(-c2c(-c3cccc(O)c3)nc3sccn23)ccn1)c1cccc2ccccc12`, the growth in test [1] was 24.4%; in test [2] it was 36.1%; in test [3] it was 4.78% (active); in test [4], 66.5%; in test [5], 46.2%; in test [6] it was 30.4%. For the same molecule, the growth in [7] is 37.3%; in test [8] it was 39%; in test [9] it was 33%; in [10], 67.3%.

As for `CCOC(=O)c1cnn2c3ccccc3n(S(=O)(=O)c3ccc(OC)cc3)c12`, the growth in [1] is 13%; in [2], 11.6%; in test [3] it was 61.3%; in test [4], 27.5%; in test [5], 26.3%; in test [6], 35.7%. Moreover, the growth in [7] is -15% (active); in test [8], 25.7%; in test [9] it was 18.7%; in [10], 57.9%.

For `C=C1C(=O)O[C@H]2[C@H]1CC/C(COC(=O)CCC(=O)NCCOCCOCC(=O)Nc1ccc(OC)c(C(N)=O)c1O)=C\CC[C@@]1(C)O[C@@H]21`, the growth was 92.3% in test [1]; 101% in [2]; 95.6% in test [3]; 99% in test [4]; 94.9% in test [5]; 101% in test [6]. In addition, the growth was 102% in test [7], 89.2% in test [8], 87.7% in test [9] and 93.2% in test [10].

In the case of `O=C(Cc1ccc(F)c(Cl)c1)Nc1cc(C2(C(F)(F)F)CC2)nn1Cc1ccccc1`, the growth in [1] is 93.9%; in test [2], 18%; in [3] it was -21.6% (active); in test [4], 9.43% (active); in test [5], 24.3%; in test [6] it was 86.8%. Moreover, the growth was 83.6% in test [7], 65.9% in test [8], 86.3% in [9] and 98% in test [10].

On to `OC(COc1ccccc1Cl)CN1CCN(c2cccc(Cl)c2)CC1` (stereo not given), for which the growth was 97.2% in test [1]; 99.2% in [2]; 104% in [3]; 97.6% in test [4]; 97.6% in [5]; 84.4% in [6]. Also, the growth was 102% in [7], 98.5% in test [8], 91.6% in test [9] and 107% in [10].

Turning to `NCCCNc1nc2ccccc2c2c(=O)c3cc(F)cc(F)c3sc12`, the growth was 77% in test [1]; -49.7% (active) in test [2]; 74.7% in [3]; 87.1% in test [4]; -69.2% (active) in [5]; 73.8% in test [6]. The growth in [7] was 92.3%; in [8], 103%; in [9], 60%; in test [10] it was -87.1% (active).

For `C=C(C)C1CCC2(C)OC2C1` (stereo not given), the growth is 112% in test [1]; 109% in test [2]; 80.4% in [3]; 110% in test [4]; 118% in [5]; 109% in test [6]. In addition, the growth in test [7] was 109%; in [8] it was 103%; in [9] it was 108%; in test [10], 127%.

Turning to `Cc1nc2ccccc2n1-c1ncnc2c1CC(C)c1ccccc1N2C` (stereo not given), the growth in test [1] is 75.4%; in test [2], 59.5%; in test [3], 70.3%; in test [4], 86%; in test [5], 78.8%; in [6], 67.2%. Besides, the growth is 91.3% in test [7], 71.2% in [8], 82.7% in test [9] and 91.7% in test [10].

On to `Cc1cc(C)c(-c2c(N)cc(Br)cc2Br)c(N)c1`, for which the growth is 46.5% in [1]; 48.7% in test [2]; 22.9% in test [3]; 63.4% in test [4]; 37.4% in test [5]; 63.3% in test [6]. Moreover, the growth was 29.3% in [7], 58% in test [8], 32.8% in test [9] and 51.1% in [10].

On to `O=S(=O)(Nc1ccc(-c2nc(-c3cccc(OCCN4CCOCC4)c3)c(-c3ccnc(Br)c3)[nH]2)cc1)c1ccccc1`, for which the growth in [1] is 8.1% (active); in test [2], 2.67% (active); in [3] it was 6.55% (active); in [4], 48.2%; in test [5] it was 35.2%; in test [6], 15.9%. The growth in test [7] was 37.5%; in test [8], 28.7%; in [9], 3.47% (active); in test [10] it was 38.7%.

With `COc1ccc(OC)c(/C=C/C(=O)N/N=C/c2ccccc2)c1`, the growth was 42% in test [1]; 20.7% in test [2]; 41.1% in [3]; 47.9% in [4]; 43.5% in test [5]; 63.5% in test [6]. Further, the growth is 30.8% in test [7], 61% in [8], 42.1% in test [9] and 65.5% in [10].
